NRP1-CendR mod: modulators of CendR peptide binding to NRP-1, primary screen, biochemical, fluorescence polarization, uHTS. FAM-RPARPAR peptide binding to NRP-1. AID 602438, 2012. 360,000 tested, 0.85% active. inhibition, % at 25 µM. Neuropilin-1 (Homo sapiens), O14786;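 active = inhibition or corrected inhibition above about 18%, plus a signal ratio from 0.5 to 1.5, limit read from the data, passing the limit was not always enough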
GSIS activator: GLuc luminescence reporter in INS-1E cells, primary screen for activators of glucose-dependent secretion of insulin. 370,000 tested, 0.61% active. INS-1E GLuc reporter insulin secretion, 2-3 h. activation, % at 16.6 µM;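 active = lowest replicate activation of at least 40%, so every replicate reaches that level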;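 note: 0% = median of neutral control wells and 100% = median of IBMX positive control wells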
hiPSC survival: enhancers of single-cell hiPSC survival, primary screen, ATPlite luminescence; survival enhancement, % at 20 µM; 100% = ROCK inhibitor wells, 0% = DMSO; 360,000 tested, 0.044% active; in the data active = survival enhancement above about 18%;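 note: cells exposed to compounds for 16 hours before the ATP read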
ABCB6 inh 2: ABCB6 transporter inhibitors, primary screen, K562-ABCB6 cells, flow cytometry, MLPCN library; ATP-binding cassette sub-family B member 6 (Homo sapiens), Q9NP58; K562-ABCB6 porphyrin accumulation, 1 h; hits give low values; fluorescence ratio to DMSO, % at 10 µM; 360,000 tested, 0.19% active;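 active = fluorescence ratio to DMSO below 75%, the collection mean minus 3 SD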;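 note: signal is porphyrin accumulated inside mitochondria; 100% equals median channel fluorescence of DMSO control wells; lower ratio means ABCB6 inhibition with less porphyrin fluorescence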
Target sequence (Q9NP58 whole entry, looked up): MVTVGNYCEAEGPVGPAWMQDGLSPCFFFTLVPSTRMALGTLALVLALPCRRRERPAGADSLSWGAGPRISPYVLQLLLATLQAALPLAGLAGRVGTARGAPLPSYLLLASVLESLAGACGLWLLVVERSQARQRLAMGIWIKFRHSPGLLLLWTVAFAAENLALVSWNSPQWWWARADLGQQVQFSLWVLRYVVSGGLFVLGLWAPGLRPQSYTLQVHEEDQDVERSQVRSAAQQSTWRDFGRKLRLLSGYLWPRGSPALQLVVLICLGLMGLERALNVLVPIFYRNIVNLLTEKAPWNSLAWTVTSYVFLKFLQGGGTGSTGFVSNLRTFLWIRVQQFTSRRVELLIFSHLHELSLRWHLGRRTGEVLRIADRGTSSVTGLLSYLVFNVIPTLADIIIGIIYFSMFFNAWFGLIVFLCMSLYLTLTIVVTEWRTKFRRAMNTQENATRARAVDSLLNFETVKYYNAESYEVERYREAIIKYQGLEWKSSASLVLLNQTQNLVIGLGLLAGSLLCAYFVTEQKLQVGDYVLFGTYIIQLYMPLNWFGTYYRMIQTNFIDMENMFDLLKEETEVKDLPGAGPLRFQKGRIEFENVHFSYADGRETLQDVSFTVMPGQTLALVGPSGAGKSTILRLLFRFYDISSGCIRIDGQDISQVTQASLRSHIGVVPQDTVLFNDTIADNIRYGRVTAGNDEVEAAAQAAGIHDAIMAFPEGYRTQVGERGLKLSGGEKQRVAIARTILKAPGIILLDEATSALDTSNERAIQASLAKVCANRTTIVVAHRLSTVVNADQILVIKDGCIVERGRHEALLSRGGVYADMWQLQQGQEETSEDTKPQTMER
ARNT TACC3 PPI: disruptors of ARNT/TACC3 protein interaction, primary screen, biochemical, AlphaScreen, single concentration. 390,000 tested, 0.66% active. inhibition, % at 9.99 µM. AID 623870, 2012. AlphaScreen His-ARNT PAS-B/GST-TACC3 binding, luminescence; TACC3 fragment carries E629A point mutation;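 active = mean inhibition of replicates at least 50% and at least half of replicates each reaching 50%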;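 note: 0% = complete ARNT plus TACC3 wells and 100% = ARNT alone without TACC3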
An asterisk follows results filed as active; x = no result shown; + = active, no number. This is a sample that favours compounds with a hit; in the whole collection about 1.8% have one here.

SMILES	NRP1-CendR mod	GSIS activator	hiPSC survival	ABCB6 inh 2	ARNT TACC3 PPI
C[C@H]1CN([C@@H](C)CO)C(=O)c2cc(NS(=O)(=O)c3cn(C)cn3)ccc2O[C@H]1CN(C)Cc1ccc(Oc2ccccc2)cc1	x	-1.1	x	x	-5.5
O=[N+]([O-])c1ccc(Sc2ccncn2)c([N+](=O)[O-])c1	-9.9	84.1*	-5.0	95.0	x
Cc1cccc(-c2ccc([C@H]3[C@@H](CO)N4C(=O)CN(C(=O)c5cnccn5)C[C@@H]34)cc2)c1	x	-8.8	x	x	x
C/C=C/c1cnc2c(c1)C(=O)N([C@H](C)CO)C[C@@H](C)[C@@H](CN(C)C(=O)Nc1ccccc1F)O2	x	2.1	x	x	x
COc1ccc(/C=N/Nc2nc3ccccc3o2)cc1O	4.4	x	-3.7	98.0	44.3*
CCC(=O)N(C)C[C@@H]1Oc2cc(-c3ccc(OC)cc3)ccc2S(=O)(=O)N([C@H](C)CO)C[C@H]1C	x	2.2	x	x	5.1
Cc1noc(C)c1S(=O)(=O)Nc1ccc2c(c1)C(=O)N([C@H](C)CO)C[C@@H](C)[C@H](CN(C)Cc1ccccc1)O2	x	12.8	x	x	9.8
CCOC(=O)c1c(NC(=O)COc2ccccc2C#N)sc2c1CC(C)(C)NC2(C)C	22.1*	-9.8	-0.5	100.0	-1.7
CN(C)CC(=O)Nc1ccc2c(c1)[C@@H]1C[C@H](CC(=O)NCc3cc(F)ccc3F)O[C@H](CO)[C@@H]1O2	x	14.4	x	x	20.5
CCOc1cc(C2NC(=O)NC(c3ccccc3)=C2C(C)=O)ccc1OCC(N)=O (stereo not given)	47.2*	x	0.0	92.0	7.2
O=C(c1ccccn1)N1C[C@H]2[C@@H](c3ccccc31)[C@H](CO)N2C(=O)C1CCCC1	x	-10.6	x	x	14.1
Cc1cc(C)c2nc(NNC(=O)c3ccc(S(=O)(=O)N4CC(C)CC(C)C4)cc3)sc2c1 (stereo not given)	-0.5	x	-0.5	94.0	14.0
Cc1nc(C)c(N)c(=O)[nH]1	23.9*	-2.8	-1.1	101.0	-0.4
NCCCNC(=O)c1ccc(/C=N/O)nc1	11.2	x	-0.5	98.0	78.1*
CCN1[C@@H]2c3ccc(-c4cccc(F)c4)c(=O)n3C[C@@H]2[C@@H](CO)[C@@H]1C(=O)N1CCCCC1	x	0.4	x	x	1.3
CC(C)C(C(=O)Nc1ccc2c(c1)OCO2)N1C(=O)c2ccccc2C1=O (stereo not given)	0.1	x	-1.2	93.0	3.0
O=C(Nc1nc(NC(=O)c2ccco2)n(-c2ccccc2)n1)c1ccccc1	14.3	x	-1.0	93.0	56.1*
COc1ccc(C2/C=C\CN(C(=O)C3CCCCC3)CC(=O)N2Cc2ccc(F)cc2)cc1 (stereo not given)	34.4*	-11.3	-3.5	97.0	-7.1
O=C(Nc1ccccc1)N1CCCCN2[C@H](CO)[C@@H](c3ccc(C#CC4CC4)cc3)[C@@H]2C1	x	-20.7	x	x	+
CC(=O)Nc1ccc(C(=O)N2CCCCC2c2cc(C(=O)NC(C)C)no2)cc1 (stereo not given)	43.9*	-7.7	0.0	101.0	x
C=CCn1c(SCC(=O)Nc2cc(C)on2)nnc1-c1ccncc1	8.9	5.4	0.1	102.0	x
CCSc1nnc(NC(=O)c2csc(C)c2)s1	3.0	98.5*	-1.0	98.0	-8.8
CCNc1nc(NC(C)CC)nc(Oc2ccc(=O)[nH]n2)n1 (stereo not given)	2.6	-3.4	4.4	100.0	-5.6
CCNS(=O)(=O)c1ccc(NC(=S)N2CCc3ccccc32)cc1	5.2	-0.3	-0.5	100.0	53.3*
CS(=O)(=O)N1CC2(C1)[C@H](c1ccccc1)[C@H](CO)N2CC1CCCC1	x	-10.0	x	x	x
NNC(=O)C1C(O)CCC2CN3CCc4c([nH]c5ccccc45)C3CC21 (stereo not given)	-1.2	40.8*	-0.1	93.0	-3.0
COc1ccc(C[C@H]2CN3C(=NC[C@@H]3Cc3ccccc3)N2CCNC(=O)CCC2CCCCC2)cc1	-3.8	155.0*	-4.2	95.0	20.1
CN(CC(=O)Nc1ccccc1Cl)C(=O)C1CSC2(C)CCC(=O)N12 (stereo not given)	21.4*	2.1	1.3	94.0	-3.1
Cc1ccccc1C(=O)Nc1nnc(-c2ccc(F)cc2)o1	-8.8	-2.2	-4.0	96.0	12.0
